The record followed here is PubChem BioAssay (Tox21).

Inconclusive results are not listed. Entries that show only a call come without a potency. Active and inactive are the calls of the source. Calls follow the shape of the dose curve; as a rule, active = well fitted activation curve with a large enough effect in the signal ratio in the repeat runs (not every such curve was filed as active); inconclusive = weak or mixed curves; inactive = flat fitted curve, though single readings scatter; the % refers to the signal ratio.

The experiment is described as follows: qHTS assay to identify small molecule agonists of H2AX (AID 1224845). The note with it: CHO-K1 phospho-H2AX Ser139 HTRF, 3 h; series mostly up to 154 µM. The source says:
National Center for Advancing Translational Sciences [NCATS]
NIH Chemical Genomics Center [NCGC]
U.S. Environmental Protection Agency [EPA]
National Institutes of Environmental Health Sciences [NIEHS]
National Toxicology Program [NTP]
U.S. Food and Drug Administration [FDA]
HTRF phospho-H2AX (Ser139) assay (Cisbio Bioassays, US) enables the quantitative detection of the histone variant H2AX when phosphorylated on serine 139. When double-stranded DNA breaks, either by ionizing radiation or endogenous physiological processes, H2AX becomes phosphorylated at Ser139. This phospho-Ser139 serves as a sensitive biomarker for the detection of such breaks, localizing the site of DNA repair. So, HTRF phospho-H2AX Ser139 is a pertinent assay to study genome stability, the cell cycle, DNA repair, and it serves as a biomarker for cancer, and to understand aging. Wild type CHO-K1 cells were used to identify the inducers of Phospho-H2AX Ser 139 from the Tox21 10K compound collections.
Tox21 Assay Protocol Summary:
The CHO-K1 cells suspended in culture medium containing 10% FBS were dispensed at 1000 cells/ 3 ul/well in 1536-well white wall/solid bottom plates (Greiner Bio-One North America, NC) using a Multidrop Combi (Thermo Fisher Scientific Inc., Waltham, MA). After the assay plates were incubated at 37C overnight, 23 nl of compounds at 15 concentrations (from 5-48 columns) or positive control (from 1 to 4 columns) were transferred to the assay plates using a Pintool station (Wako, San Diego, CA) into each well resulting in a final DMSO concentration of 0.76%. After 3hr incubation at 37C, 1 uL/well Supplemented Lysis buffer (diluted 100 fold blocking reagent in lysis buffer) (HTRF Phospho-H2A.X (S139) Assay kit from Cisbio US Inc., Bedford, MA) was added using a Flying Reagent Dispenser (FRD) (Aurora Discovery, CA). After 10sec spin at 1000 rpm in a plate centrifuge, the assay plates were incubated at room temperature for 30 min. Then followed by the addition of 1 uL/well detection buffer (containing a mixture of two antibodies, one labeled with cryptate, Anti pH2AX (S139)-K and another labeled with d2, Anti H2AX-d2) using FRD. After incubation at room temperature for 24 hr, the time resolved fluorescence at excitation 320 nm and emissions at 665 nm and 620 nm was measured using an Envision plate reader (PerkinElmer, Waltham, MA).
(qHTS replaces the single test concentration by a dilution series.)
For the molecule `CC(=O)c1ccc(Cl)c(Cl)c1Cl`, the Potency entry was “inactive”.

Consider `O=C(Cl)c1ccc(F)c(Cl)c1`, for which the Potency entry was “inactive”.

As for `OCCOc1cccc(OCCO)c1`, the Potency result was “inactive”.

On to `CCCCOC(=O)CC#N`, for which the Potency result was “inactive”.

In the case of `CCCCCO`, the Potency result was “inactive”.

Consider `CCC(C(=O)O)c1ccc(N2Cc3ccccc3C2=O)cc1` (stereo not given), for which the Potency result was “inactive”.

Turning to `CCCC(=O)OCCC(C)C`, the Potency entry was “inactive”.

Regarding `COC(=O)/C=C/C(C)=C\C=C\C(C)=C\C=C\C=C(C)\C=C\C=C(C)\C=C\C(=O)O`, the Potency entry was “inactive”.

Take `Nc1ccc(-c2ccc(F)cc2)cc1`: the Potency result was “inactive”.

As for `O=S(=O)(O)c1cc(Cl)c(Cl)cc1Cl`, the Potency result was “inactive”.

Consider `COC(=O)C(C)(C)C`, for which the Potency entry is “inactive”.

As for `CC(C)(C)N`, the Potency entry is “inactive”.

For `CCCCC(CC)COCCC#N` (stereo not given), the Potency entry was “inactive”.

As for `Cc1cc(C)n(CO)n1`, the Potency result was “inactive”.

As for `CCCCCCCCCCCCCCCCC(=O)O`, the Potency entry was “inactive”.

`CCC[Si](OC)(OC)OC`: the Potency result is “inactive”.

Consider `C/C=C1\[C@H]2C=C(C)C[C@]1(N)c1ccc(=O)[nH]c1C2`, for which the Potency result is “inactive”.

Regarding `CCOc1cc(OCC)c(C(C)=O)cc1OCC`, the Potency entry is “inactive”.

On to `CC(O)CN` (stereo not given), for which the Potency entry is “inactive”.

Regarding `O=C(OCCCCCOC(=O)c1ccccc1)c1ccccc1`, the Potency entry was “inactive”.

For the molecule `C[Si](C)(C)O[Si](C)(C)O[Si](C)(C)C`, the Potency entry is “inactive”.

On to `CC(C)CCCCCOC(=O)CS`, for which the Potency entry was “inactive”.

As for `C=C[Si](OCC)(OCC)OCC`, the Potency entry was “inactive”.

For the molecule `Cc1ccc2ccccc2c1[N+](=O)[O-]`, the Potency entry is “inactive”.

As to `CCCC1CCOC(C)S1` (stereo not given), the Potency result is “inactive”.

As for `CCCCCCC/C=C/C=O`, the Potency entry is “inactive”.

For `CC1(C)C(=O)NC(=O)N1CO`, the Potency result is “inactive”.

Consider `CC(COc1ccccc1)NC(C)C(O)c1ccc(O)cc1` (stereo not given), for which the Potency entry is “inactive”.

As for `CC(C(=O)O)c1ccc(/C=C2\CCCCC2=O)cc1` (stereo not given), the Potency entry is “inactive”.

For `O=C(c1ccco1)N1CCNCC1`, the Potency entry was “inactive”.

Turning to `FC1(F)C(F)(F)C(F)(F)C2(F)C(F)(C1(F)F)C(F)(F)C(F)(F)C1(F)C(F)(F)C(F)(F)C(F)(F)C(F)(F)C12F` (stereo not given), the Potency result is “inactive”.

As for `C=C(C)C(=O)OCCCCCCCCCCOC(=O)C(=C)C`, the Potency entry is “inactive”.

For the molecule `CC1(C)[C@@H]2CC[C@]3(C2)[C@@H]1C(=O)CCC3(C)C`, the Potency entry was “inactive”.

As for `CC[C@H](NC(C)C)[C@H](O)c1ccc(O)c2[nH]c(=O)ccc12`, the Potency entry was “inactive”.

As to `CCC(C)C1N=C(C)C(C)S1` (stereo not given), the Potency result was “inactive”.

For `C/C(=C(\CCO)SS/C(CCO)=C(\C)N(C=O)Cc1cnc(C)nc1N)N(C=O)Cc1cnc(C)nc1N`, the Potency entry is “inactive”.

Regarding `NC(=O)c1ccccc1C(N)=O`, the Potency entry was “inactive”.

Consider `Cc1nc(C)c(C)nc1C`, for which the Potency entry is “inactive”.

Consider `CC(C)Cc1nccs1`, for which the Potency result is “inactive”.

Consider `O=[N+]([O-])c1cccc(I)c1`, for which the Potency entry is “inactive”.
